# Measured values as given in PubChem BioAssay (NCATS).
# Records with an inconclusive call do not appear. Entries that show only a call come without a potency. Activity calls are given as the source filed them. Unless noted, the call rests on the fitted dose curve; in most records, active means well fitted curve in the direction sought with a large enough effect; inconclusive means small, poorly fitted or top-dose-only effect, or another doubt; inactive means no such curve, though single readings can be large; an effect the other way counts as inactive or inconclusive. Peptide text beside a SMILES is read from it.
# What was measured:
# [1] = target: Pyruvate kinase PKM (Homo sapiens) (UniProt P14618); assay: qHTS Assay for Activators of Human Muscle Pyruvate Kinase (AID 954; active means well fitted curve in the direction sought with a large enough effect, not every such curve was filed as active)
# Chain of Pyruvate kinase PKM (Homo sapiens) (P14618 whole entry, looked up): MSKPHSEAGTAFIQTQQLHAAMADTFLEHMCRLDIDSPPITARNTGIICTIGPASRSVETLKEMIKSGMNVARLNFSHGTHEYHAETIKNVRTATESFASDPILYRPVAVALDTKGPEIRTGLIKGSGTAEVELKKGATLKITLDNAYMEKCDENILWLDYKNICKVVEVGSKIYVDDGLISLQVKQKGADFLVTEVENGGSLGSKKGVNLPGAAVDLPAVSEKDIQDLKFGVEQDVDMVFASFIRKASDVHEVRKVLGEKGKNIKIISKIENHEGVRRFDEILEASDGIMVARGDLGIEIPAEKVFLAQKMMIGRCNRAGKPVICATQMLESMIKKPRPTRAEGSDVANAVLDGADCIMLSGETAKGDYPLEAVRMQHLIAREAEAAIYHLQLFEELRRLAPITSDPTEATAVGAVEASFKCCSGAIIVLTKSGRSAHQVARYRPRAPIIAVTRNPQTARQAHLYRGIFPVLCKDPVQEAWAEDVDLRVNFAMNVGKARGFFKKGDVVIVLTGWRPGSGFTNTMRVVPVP
# Outline: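 A coupled luminescent readout tracked ATP made from ADP by purified PKM2. Final conditions included 0.1 nM enzyme, PEP and ADP at 0.5 and 0.1 mM, pH 7.2 imidazole buffer with BSA, and a one-hour room-temperature reaction.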
# [2] = target: Pyruvate kinase (Leishmania mexicana) (UniProt Q27686); assay: qHTS Validation Assay for Activators of Leishmania Mexicana Pyruvate Kinase (AID 959)
# Chain of Pyruvate kinase (Leishmania mexicana) (Q27686 2-499 E452W): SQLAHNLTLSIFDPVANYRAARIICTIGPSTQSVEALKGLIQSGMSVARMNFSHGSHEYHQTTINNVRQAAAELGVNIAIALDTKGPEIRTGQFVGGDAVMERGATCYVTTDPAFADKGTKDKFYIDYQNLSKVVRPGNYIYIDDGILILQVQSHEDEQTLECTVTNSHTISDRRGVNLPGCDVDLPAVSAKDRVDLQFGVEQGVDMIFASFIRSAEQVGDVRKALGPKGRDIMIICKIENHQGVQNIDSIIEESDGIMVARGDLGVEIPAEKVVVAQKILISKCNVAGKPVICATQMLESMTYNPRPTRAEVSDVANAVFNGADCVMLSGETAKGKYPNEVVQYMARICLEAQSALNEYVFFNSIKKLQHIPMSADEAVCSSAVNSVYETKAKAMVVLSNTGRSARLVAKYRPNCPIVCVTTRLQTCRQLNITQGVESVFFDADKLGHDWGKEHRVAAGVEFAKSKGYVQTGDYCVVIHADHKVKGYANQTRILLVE
# Outline: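 Eight-point qHTS titrations; enzyme 0.2 nM LmPYK (E451W mutant); substrates 0.5 mM PEP, 0.1 mM ADP; 7 mM MgCl2; 1 h room temperature; PKLight luminescence normalized to neutral control.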
# [3] = target: Pyruvate kinase PKM (Homo sapiens) (UniProt P14618); assay: qHTS Assay for Inhibitors of Human Muscle Pyruvate Kinase (AID 958); conditions: purified human PKM enzyme activity
# Outline: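 Screening used highly purified human pyruvate kinase M2 under submaximal activity, with PEP at its Km and ADP below Km. After an hour at room temperature, ATP was read by luciferase luminescence.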
# [4] = MultiTox-Fluor Cytotoxicity Assay - LYMP1-002 - Live Cells (AID 955);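 further: cells exposed to compound for 16 hours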; further: potency means the concentration at half of the fitted maximal effect
# Outline: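 After 16 h compound exposure at 37 C, live LYMP1-002 lymphoblastoid cells (2500/well) were quantified by cleavage of cell-permeant GF-AFC substrate, read at 405/510 nm after 60 min. Concentration-response fitted with Hill equation for AC50.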
# [5] = MultiTox-Fluor Cytotoxicity Assay - LYMP1-003 - Dead Cells (AID 961); further: nearly all actives have a fitted effect of over 70% in size; further: potency means the concentration at half of the fitted maximal effect
# Outline: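 Human lymphoblastoid LYMP1-003 cells (2500/well) were treated with compounds for 16 hr at 37 C in complete medium. Dead-cell protease release was read by bis-AAF-R110 fluorescence (Ex/Em 485/520). AC50 came from Hill fits, normalized to DMSO and 15 uM tetraoctylammonium bromide.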
# [6] = MultiTox-Fluor Cytotoxicity Assay - LYMP1-003 - Live Cells (AID 962);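 further: cells exposed to compound for 16 hours at 37 °C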; further: potency means the concentration at half of the fitted maximal effect
# Outline: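 Live-cell protease activity (GF-AFC substrate, 405/510 nm, 60 min at room temperature) after 16 h, 37 C compound exposure of human lymphoblastoid LYMP1-003 cells; concentration-response fitted to the Hill equation for AC50.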
# [7] = Cell Viability - LYMP1-003 - Assay at 24 hr (AID 963); further: potency means the concentration at half of the fitted maximal effect
# Outline: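 Concentration-response qHTS: ATP loss measured by CellTiter-Glo luminescence after 24 h compound exposure at 37 C. Cells were LYMP1-003 human lymphoblastoid, 2500 per well. AC50 derived via standard Hill equation modeling.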
# [8] = Cell Viability - LYMP1-003 - Assay at 40 hr (AID 964); further: nearly all actives have a fitted effect of over 60% in size; further: potency means the concentration at half of the fitted maximal effect
# Outline: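 Viability is taken as cellular ATP, read by CellTiter-Glo luminescence after 40 h of compound exposure at 37 C. Cells: human lymphoblastoid line LYMP1-003 at 2500/well; AC50 values derived by Hill-equation fitting of concentration-response data.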
# [9] = Cell Viability - LYMP2-003 (AID 965);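 further: cells exposed to compounds for 24 h before reading; nearly all actives have a fitted effect of over 50% in size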; further: potency means the concentration at half of the fitted maximal effect
# Outline: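 CellTiter-Glo luminescence quantified ATP loss after 24 h compound treatment of LYMP2-003 lymphoblastoid cells at 37 C. Titration series were fitted with the standard Hill equation to give AC50.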
# [10] = MultiTox-Fluor Cytotoxicity Assay - LYMP1-002 - Dead Cells (AID 960); further: nearly all actives have a fitted effect of over 60% in size
# Outline: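 Dead-cell fluorescence (Ex/Em 485/520) after 16 h compound exposure at 37 C of LYMP1-002 lymphoblastoid cells in complete medium; AC50 by Hill equation, with data scaled between DMSO and 15 uM tetraoctylammonium bromide.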
structure (smiles),measurement,setting,value
CC(=O)N1CCN(c2ccc(OC[C@H]3CO[C@](Cn4ccnc4)(c4ccc(Cl)cc4Cl)O3)cc2)CC1,outcome,[1],inactive
COc1ccccc1N1CCN(CCN(C(=O)C2CCCCC2)c2ccccn2)CC1,outcome,[1],inactive
Oc1ccc(-c2nc(-c3ccc(F)cc3)c(-c3ccncc3)[nH]2)cc1,outcome,[1],inactive
O=c1c(O)c(-c2ccc(O)cc2O)oc2cc(O)cc(O)c12,outcome,[1],inactive
same,Potency,[2],20 µM (active)
CCN(CC)C(=S)SSC(=S)N(CC)CC,outcome,[1],inactive
NNc1nncc2ccccc12,outcome,[1],inactive
same,Potency,[3],7.94 µM (active)
same,Potency,[2],inactive
COC(=O)[C@H](Cc1ccccc1)NC(=O)[C@@H](N)CC(=O)O (H-Asp-Phe-OMe),Potency,[4],inactive
same,Potency,[5],inactive
same,Potency,[6],inactive
same,Potency,[7],inactive
same,Potency,[8],inactive
same,Potency,[9],inactive
CC(=O)Nc1ccc(O)cc1,Potency,[4],inactive
same,outcome,[10],inactive
same,Potency,[5],inactive
same,Potency,[6],inactive
same,Potency,[7],inactive
same,Potency,[8],inactive
same,Potency,[9],inactive
O=c1cc(N2CCOCC2)oc2c(-c3ccccc3)cccc12,outcome,[1],inactive
CN(C)c1ccc2nc3ccc(=[N+](C)C)cc-3sc2c1,Potency,[4],12.6 µM (active)
same,Potency,[5],39.8 µM (active)
same,Potency,[6],7.94 µM (active)
same,Potency,[7],7.94 µM (active)
same,Potency,[8],3.98 µM (active)
same,Potency,[9],3.98 µM (active)
CCCc1cc(=O)[nH]c(=S)[nH]1,Potency,[4],inactive
same,outcome,[10],inactive
same,Potency,[5],inactive
same,Potency,[6],inactive
same,Potency,[7],inactive
same,Potency,[8],inactive
same,Potency,[9],inactive
CCc1nc(N)nc(N)c1-c1ccc(Cl)cc1,Potency,[4],inactive
same,outcome,[10],inactive
same,Potency,[5],inactive
same,Potency,[6],inactive
same,Potency,[8],7.94 µM (active)
same,Potency,[9],inactive
CC(C)c1ccc2c(c1)c(SC(C)(C)C)c(CC(C)(C)C(=O)O)n2Cc1ccc(Cl)cc1,outcome,[1],inactive
